A selection: hits, their analogues and other compounds. The true share with any hit is near 2.4%.
POLK inh = DNA polymerase kappa (human) inhibition; Q9UBT6; purified Pol kappa, fluorescent DNA synthesis assay, 10 min; Potency, µM (series often up to 107 µM), hits mostly inhibitors; 0.53% of 400,000 active; AID 588579
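Here, compound and 10 nM enzyme are combined for 15 min at room temperature; adding 50 nM substrate (final) starts DNA synthesis, tracked by fluorescence at 0 and 10 min against buffer-only wells.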
Pol iota inh = blocks human DNA polymerase iota activity. Pol iota fluorescent replication assay, 10 min. Q9UNA4. Potency, µM (series often up to 115 µM), hits mostly inhibitors. AID 588590. 1% of 390,000 active
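Pol iota at 10 nM preincubated 15 min with compounds at room temperature; reaction started with fluorescent substrate, 50 nM final. Fluorescence read kinetically at 0 and 10 min; buffer-only wells as negative control.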
WRN helicase inh = blocks human WRN helicase; Potency, µM (highest dose often 114 µM), actives largely listed as inhibitors; 0.46% of 360,000 active; AID 651768; Q14191; WRN helicase unwinding, fluorescent forked duplex, kinetic; note: nearly all actives have a fitted effect of over 55% in size
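Primary qHTS, 1536-well format. 20 nM WRN + compound, 15 min RT; start with 100 nM forked fluorophore/quencher duplex, 2 mM ATP (final); kinetic read ex 525/em 598 nm.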
FEN1 inh = inhibitors of human flap endonuclease 1. P39748. Recombinant FEN1 flap cleavage, fluorescence, 15 min. Potency, µM (titrated, usually from 114 µM), hits mostly inhibitors. 0.35% of 390,000 active. AID 588795; note: nearly all actives have a fitted effect of over 65% in size
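In this screen, 50 nM flap DNA substrate was added to 10 nM FEN1 pretreated with compound for 15 min at room temperature; cleavage was followed with reads at 0 and 15 min, and Hill fitting gave concentration–response parameters.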
POLH inh = DNA polymerase eta (human) inhibition. Potency, µM (top dose mostly 114 µM), most hits filed as inhibitors. 1.2% of 390,000 active. recombinant Pol eta, fluorescent DNA replication assay
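Pol eta (10 nM) was preincubated with compounds for 15 min at room temperature, after which fluorescent replication substrate (50 nM final) was added to start the reaction. Fluorescence was read kinetically at 0 and 10 min.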
POLB inh = blocks human DNA polymerase beta activity. P06746. Pol beta primer extension/strand displacement, fluorescence kinetic. Potency, µM (titrated, usually from 114 µM), hits mostly inhibitors. 1.3% of 340,000 active. AID 485314
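10 nM enzyme + cpd, 15 min RT; start with substrate 50 nM final; read 0 min and after 10 min RT. Corrected, normalized data; 4-parameter Hill curve fit.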
A number is an active result; i = inactive; ? = inconclusive; nt = no result given; [ ] = dose if it differs, or a comment. Calls come from the whole dose curve; as a rule, active = well fitted curve in the direction sought with a large enough effect; inconclusive = small, poorly fitted or top-dose-only effect, or another doubt; inactive = no such curve, though single readings can be large; an effect the other way counts as inactive or inconclusive.

SMILES | POLK inh | Pol iota inh | WRN helicase inh | FEN1 inh | POLH inh | POLB inh
CC(/C=N/n1c(-c2ccccc2)n[nH]c1=S)=C\c1ccco1 | i | i | i | i | ? | ?
CC(C)n1cc(/C=N/Nc2ccc(Cl)c(C(=O)O)c2)c2ccccc21 | nt | nt | nt | nt | nt | 31.6µM
CCn1c(=N)c(S(=O)(=O)c2ccccc2)cc2c(=O)n3ccccc3nc21 | i | i | i | i | i | i
O=[N+]([O-])c1ccc(-c2cc3ccccc3[nH]2)cc1 | i | i | nt | i | nt | nt
O=C(O)c1cc(-c2ccco2)[nH]n1 | i | i | i | i | ? | 28µM
CC(C(=O)NC1C(=O)N2C(C(=O)O)=C(CSc3nnnn3C)CSC12)n1cc(Cl)cn1 (configuration not stated) | i | ? | i | i | 35µM | ?
Cc1ccc(S(=O)(=O)Nc2c(O)ccc3ccccc23)cc1 | i | ? | 40µM | ? | i | nt
COc1cccc(N=c2oc3ccccc3cc2-c2nc3ccccc3[nH]2)c1 | i | ? | i | i | i | i
COc1ccc(-c2noc(-c3ccc(NC(C)c4ccccc4)c([N+](=O)[O-])c3)n2)cc1OC (configuration not stated) | i | i | nt | i | i | 32µM
O=C1CCCC(O)=C1C(C#Cc1ccccc1)C1=C(O)CCCC1=O | i | i | ? | i | i | ?
CC(C)CCOc1ccc(CC(=O)NO)cc1 | i | i | nt | i | nt | nt
O=C(Nc1nnc(CCc2ccccc2)s1)C1CCN(C(=O)c2ccco2)CC1 | i | i | nt | i | nt | nt
COc1ccc(-c2ccc(C(=O)C3CC3)cc2)cc1 | i | i | i | i | i | i
CCC(=O)OCOc1ccc(/C=C2/CCC(CN(C)C)C2=O)cc1 (configuration not stated) | i | ? | 11.2µM | i | 12.6µM | nt
CC/C(C)=N/Nc1nc(-c2cc3cccc(OC)c3oc2=O)cs1 | ? | 50µM | ? | i | 50µM | i
COc1ccc(CNC(=O)C2CCN(S(=O)(=O)Cc3ccccc3)CC2)cc1 | i | i | nt | i | i | 14µM
O=c1c(Cl)c(N/N=C/c2ccc(Br)cc2)cnn1-c1ccccc1 | ? | ? | ? | ? | ? | 17.8µM
O=Cc1ccc(O)cc1O | i | i | i | i | i | i
O=C1CSC(c2cccnc2)N1c1ccccc1 (configuration not stated) | i | i | i | i | i | i
Oc1c(Cl)cc(Cl)cc1Sc1cc(Cl)cc(Cl)c1O | ? | nt | nt | nt | nt | 22µM
CC1Cc2ccccc2C[N+]1(C)CC(=O)c1cccc([N+](=O)[O-])c1 (configuration not stated) | i | i | nt | i | nt | nt
Cc1ccccc1-n1sc2cc(F)ccc2c1=O | i | i | 14.1µM | 79.4µM | i | i
CCOc1ccccc1N1CCN(S(=O)(=O)c2ccc3c4c(cccc24)C(=O)N3)CC1 | 44.7µM | 14.1µM | ? | ? | 79.4µM | ?
